The values that follow come from PubChem BioAssay (NCATS).

The nature of test [1]: Primary qHTS for small molecule stabilizers of the endoplasmic reticulum resident proteome: Secreted ER Calcium Modulated Protein (SERCaMP) assay (AID 1508630). Also: % is scaled to controls: 0 for no effect and ±100 for the full control effect. Summed up:
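The SH-SY5Y reporter protocol was run at 3 concentrations up to 38.3 uM (primary) or 11 concentrations (follow-up): 16 h compound, 100 nM thapsigargin for 4 h, then extracellular luciferase luminescence.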

The nature of test [2]: A High-Content qHTS Against Drug Library for the Identification of Small Molecules that Inhibit DYT1 Early Onset Primary Dystonia-Associated Cell Pathology (AID 1645839; calls by dose curve). Summed up: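 Induced EGFP-delE TorsinA cells are imaged after 48 h of compound treatment. Punctate fusion-protein distribution gives the %pathology value, while nuclei counts flag toxicity. Wild-type EGFP-hTOR1A cells define the normal pattern.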

For test [3], the target named is Cytochrome P450 2D6 (Homo sapiens) (UniProt P10635). Description: Cytochrome P450 family 2 subfamily D member 6 (CYP2D6) small molecule antagonists: luciferase biochemical (cell-free) qHTS assay (AID 1645840; active = well fitted curve in the direction sought with a large enough effect in the repeat runs; an effect the other way counts as inactive or inconclusive; also: nearly all actives have a fitted effect of over 55% in size; also: potency is read from the fitted curve at half-maximal effect; as to activity change, negative = inhibition: % is scaled to controls: 0 for no effect and ±100 for the full control effect). Summed up:
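P450-Glo CYP2D6 system: proluciferin substrate converted by enzyme to luciferin, read by luminescence proportional to activity. Enzyme-substrate mix with compound 10 min at room temperature, then NADPH regeneration 1 h before detection reagent.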

The target in test [4] is Cytochrome P450 3A4 (Homo sapiens) (UniProt P08684). Description: Cytochrome P450 family 3 subfamily A member 4 (CYP3A4) small molecule antagonists: luciferase qHTS assay (AID 1645841; active = well fitted curve in the direction sought with a large enough effect in the repeat runs; an effect the other way counts as inactive or inconclusive; also: nearly all actives have a fitted effect of over 45% in size). Summed up:
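P450-Glo CYP3A4 enzyme with proluciferin substrate was preincubated with DMSO-dissolved compounds for 10 min at room temperature. NADPH regeneration solution started a 1 h reaction. Detection reagent stopped it, and luminescence was read after 20 min.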

For test [5], the target named is Cytochrome P450 2C9 (Homo sapiens) (UniProt P11712). As to the kind of experiment: Cytochrome P450 family 2 subfamily C member 9 (CYP2C9) small molecule antagonists: luciferase biochemical (cell-free) qHTS assay (AID 1645842; active = well fitted curve in the direction sought with a large enough effect in the repeat runs; an effect the other way counts as inactive or inconclusive; also: nearly all actives have a fitted effect of over 55% in size; also: potency is read from the fitted curve at half-maximal effect; as to activity change, negative = inhibition: % is scaled to controls: 0 for no effect and ±100 for the full control effect). Summed up: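 P450-Glo CYP2C9 system: proluciferin substrate with enzyme in mix containing 0.4% BSA, 10 min at room temperature, then NADPH regeneration solution added and incubated 1 h at 37C. Detection reagent stopped reaction; luminescence read after 20 min as RLU.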
For orientation: qHTS replaces the single test concentration by a dilution series.

A short description of test [6]: Primary qHTS for inhibitors of nuclear receptor binding SET domain protein 2 (NSD2) in an isogenic RCH-ACV NSD2 p.E1099K mutant (9B) (AID 1645876). Also: nearly all actives have a fitted effect of over 70% in size. Also: potency is read from the fitted curve at half-maximal effect.
Test [7] is described as follows: Cytotoxicity counterscreen for inhibitors of SARS-CoV-2 cell entry (AID 1645845; calls by dose curve; also: nearly all actives have a fitted effect of over 50% in size). Summed up:
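After a 15 min room-temperature ATPLite 1step step, luminescence reflected ATP remaining in HEK293-ACE2 cells exposed to compound for 1 h plus 48 h at 37 C, with percent activity set by cell and no-cell controls.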

Test [8] in a line: Primary qHTS to identify inhibitors of SARS-CoV-2 cell entry (AID 1645846; calls by dose curve; also: nearly all actives have a fitted effect of over 45% in size). The settings on record: activity change, negative = inhibition: at 57.1 µM (top of the series) unless noted. Summed up:
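Data are normalized to wells receiving SARS-CoV-2-S pseudoparticles and those given bald particles. Entry signal was luciferase luminescence in stable hACE2 Expi293F cells, 48 hr post-infection, after 1 hr compound pretreatment.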

The next test has as its target Papain (Carica papaya) (UniProt P00784). As to the kind of experiment: Primary qHTS assay for inhibitors of the protease papain (AID 1645873).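 Also: papain turnover of Z-FR-AMC read as the AMC fluorescence gain over 10 min; % is scaled to controls: 0 for no effect and ±100 for the full control effect.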
The nature of test [9]: Primary qHTS for inhibitors of nuclear receptor binding SET domain protein 2 (NSD2) in an RCH-ACV wild type WT cells (2C) (AID 1645877). Also: nearly all actives have a fitted effect of over 70% in size. Also: potency is read from the fitted curve at half-maximal effect.
Test [10] addresses N-terminal Xaa-Pro-Lys N-methyltransferase 1 (Homo sapiens) (UniProt Q9BV86). Description: Confirmatory qHTS for Inhibitors of N-terminal methyltransferase 1 (NTMT1): MTaseGlo Assay (AID 1645874).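 Also: luminescence from SAH made as NTMT1 methylates SPKRIA peptide using SAM; 0% = DMSO control and -100% = no-enzyme control; nearly all actives have a fitted effect of over 65% in size.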 Summed up: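 MTase-Glo luminescence measured SAH formed by 125 nM NTMT1 from 100 uM SAM and 1 uM SPKRIA peptide over 30 min at room temperature, following 15 min compound preincubation. Percent inhibition against no-enzyme and DMSO controls gave 4-parameter Hill fits.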

Results filed as inconclusive are left out. Active and inactive are the calls of the source. Unless noted, calls follow the shape of the dose curve; as a rule, active = well fitted curve in the direction sought with a large enough effect; inconclusive = small, poorly fitted or top-dose-only effect, or another doubt; inactive = no such curve, though single readings can be large; an effect the other way counts as inactive or inconclusive.

Cytochrome P450 2D6 (Homo sapiens), sequence (P10635 whole entry, looked up): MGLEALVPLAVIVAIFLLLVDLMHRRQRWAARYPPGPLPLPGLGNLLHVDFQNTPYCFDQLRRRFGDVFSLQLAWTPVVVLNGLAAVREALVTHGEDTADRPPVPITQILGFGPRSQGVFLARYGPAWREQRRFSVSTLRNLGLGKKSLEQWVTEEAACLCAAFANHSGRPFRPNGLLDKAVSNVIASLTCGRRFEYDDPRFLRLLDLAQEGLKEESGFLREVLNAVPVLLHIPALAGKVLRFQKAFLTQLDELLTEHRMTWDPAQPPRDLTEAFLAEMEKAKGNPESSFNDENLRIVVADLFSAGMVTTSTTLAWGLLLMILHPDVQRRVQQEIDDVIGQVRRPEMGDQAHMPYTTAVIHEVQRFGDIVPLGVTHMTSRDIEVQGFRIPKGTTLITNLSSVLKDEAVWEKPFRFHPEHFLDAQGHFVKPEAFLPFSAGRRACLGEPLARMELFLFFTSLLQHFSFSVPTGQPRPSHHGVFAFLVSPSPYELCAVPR
Cytochrome P450 3A4 (Homo sapiens), sequence (P08684 whole entry, looked up): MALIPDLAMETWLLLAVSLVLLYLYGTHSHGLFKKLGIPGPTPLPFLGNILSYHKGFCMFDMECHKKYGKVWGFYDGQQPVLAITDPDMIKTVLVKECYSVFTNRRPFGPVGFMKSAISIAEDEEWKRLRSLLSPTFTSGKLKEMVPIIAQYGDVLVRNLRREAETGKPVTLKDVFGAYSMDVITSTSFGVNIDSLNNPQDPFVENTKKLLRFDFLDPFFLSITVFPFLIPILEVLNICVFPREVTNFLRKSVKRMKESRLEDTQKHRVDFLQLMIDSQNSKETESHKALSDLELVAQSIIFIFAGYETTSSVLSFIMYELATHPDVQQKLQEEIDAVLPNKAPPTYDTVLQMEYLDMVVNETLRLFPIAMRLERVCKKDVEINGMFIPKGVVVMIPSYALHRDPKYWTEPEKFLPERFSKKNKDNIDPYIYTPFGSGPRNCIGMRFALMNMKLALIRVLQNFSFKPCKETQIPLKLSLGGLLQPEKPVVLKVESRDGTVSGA
Cytochrome P450 2C9 (Homo sapiens), sequence (P11712 whole entry, looked up): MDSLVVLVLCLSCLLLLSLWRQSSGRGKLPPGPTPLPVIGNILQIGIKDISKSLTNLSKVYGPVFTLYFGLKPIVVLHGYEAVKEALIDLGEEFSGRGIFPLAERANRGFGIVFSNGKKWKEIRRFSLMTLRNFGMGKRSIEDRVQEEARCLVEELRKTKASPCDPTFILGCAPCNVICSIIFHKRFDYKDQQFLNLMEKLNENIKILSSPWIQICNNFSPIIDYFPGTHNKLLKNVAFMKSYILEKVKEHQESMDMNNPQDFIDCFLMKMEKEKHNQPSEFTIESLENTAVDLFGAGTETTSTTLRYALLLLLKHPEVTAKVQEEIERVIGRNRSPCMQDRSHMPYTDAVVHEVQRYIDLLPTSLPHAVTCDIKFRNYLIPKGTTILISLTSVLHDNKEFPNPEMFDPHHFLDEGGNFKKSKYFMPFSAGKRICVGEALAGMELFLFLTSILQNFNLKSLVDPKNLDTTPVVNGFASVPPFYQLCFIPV
N-terminal Xaa-Pro-Lys N-methyltransferase 1 (Homo sapiens), sequence (Q9BV86 whole entry, looked up): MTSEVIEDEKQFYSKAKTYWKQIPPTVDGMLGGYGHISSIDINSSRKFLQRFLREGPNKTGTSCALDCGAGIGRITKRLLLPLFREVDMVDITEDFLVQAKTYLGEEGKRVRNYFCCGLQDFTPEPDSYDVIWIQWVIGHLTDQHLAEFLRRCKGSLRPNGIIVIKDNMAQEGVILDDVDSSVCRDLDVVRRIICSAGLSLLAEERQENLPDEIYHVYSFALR
Papain (Carica papaya), sequence (P00784 whole entry, looked up, the tested form may be a part): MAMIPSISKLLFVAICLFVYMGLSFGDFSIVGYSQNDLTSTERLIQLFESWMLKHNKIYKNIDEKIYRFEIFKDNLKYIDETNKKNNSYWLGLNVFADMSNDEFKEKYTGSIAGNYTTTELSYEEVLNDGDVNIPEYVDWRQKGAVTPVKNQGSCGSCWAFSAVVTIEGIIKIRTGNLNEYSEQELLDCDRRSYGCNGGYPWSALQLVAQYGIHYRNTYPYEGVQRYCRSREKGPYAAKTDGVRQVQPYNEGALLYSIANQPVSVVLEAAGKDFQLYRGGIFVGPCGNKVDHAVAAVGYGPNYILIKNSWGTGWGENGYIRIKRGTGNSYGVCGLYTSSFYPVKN

For the compound `C[C@H]1CNCCc2ccc(Cl)cc21`, the outcome in test [1] and in test [2] was inactive. Also, the Potency in test [3] is 1.95 µM (active). For the same compound, the Potency entry in [4], in [5] and in test [6] was “inactive” in each case.
As to `COc1ccc(C(=O)N2CCCC2=O)cc1`, the result (in test [1]; in test [2]; in the test with Papain (Carica papaya)) was inactive. Also, the Potency result in test [3], in test [5], in test [7], in test [8], in [6] and in test [9] was “inactive” in each case. Besides, in test [8], the activity change, negative = inhibition was 9.75%.
In the case of `CC(C)(O)C(Cl)(Cl)Cl`, the outcome in test [1] and in test [2] was inactive. In addition, the Potency result in [3], in [5], in test [7], in [8], in test [6] and in [9] was “inactive” throughout.
On to `C[C@]12C=CC(=O)C=C1CC[C@@H]1[C@@H]2CC[C@@]2(C)[C@H]1CC[C@]2(C)O`, for which the result in test [1] and in test [2] was inactive. The Potency result in test [3], in test [4] and in test [5] was “inactive” each time. In addition, the Potency in [6] is 23.7 µM (active).
For the compound `ClCCCN1CCN(c2cccc(Cl)c2)CC1`, the result in test [1] and in test [2] was inactive. Moreover, in test [3], the Potency is 1.1 µM (active). In addition, the Potency result in test [4] and in [6] was “inactive” in each case.
Consider `CC(C)=C[C@@H]1[C@@H](C(=O)OCc2coc(Cc3ccccc3)c2)C1(C)C`, for which the result in test [1] and in test [2] was inactive. The Potency entry in test [3] is “inactive”. For the same compound, in test [5], the Potency is 7.76 µM (active).
Regarding `CN(C)CCc1c[nH]c2ccccc12`, the result in test [1] and in [2] was inactive. In addition, in test [3], the Potency was 62.8 µM (active). Further, the Potency result in [4], in test [5], in [6] and in [9] was “inactive” throughout.
Consider `CCOC(=O)c1cncn1C(C)c1ccccc1` (stereo unspecified), for which the outcome in [1] and in test [2] was inactive. In addition, the Potency entry in test [3], in [7], in [8], in test [6] and in [9] was “inactive” each time. Further, the Potency in test [5] was 11 µM (active).
Regarding `C[C@]12Cc3nonc3C[C@@H]1CC[C@@H]1[C@@H]2CC[C@@]2(C)[C@H]1CC[C@]2(C)O`, the outcome in test [1] and in [2] was inactive. Further, the Potency entry in test [3] was “inactive”. The Potency in [6] and in test [9] was 21.1 µM (active) each time.
As to `COc1cc(CC(C)N)cc2c1OCO2` (stereo unspecified), the outcome in test [1] and in test [2] was inactive. For the same compound, the Potency result in test [5] was “inactive”.
In the case of `COc1ccc2c(C(=O)c3ccc(Cl)cc3)c(C)n(CC(=O)O)c2c1`, the result in test [1] and in test [2] was inactive. For the same compound, the Potency result in test [3], in test [6] and in [9] was “inactive” in each case.
Turning to `COc1cc(C[C@@H](C)N)c(OC)cc1C`, the outcome in test [1] and in [2] was inactive. For the same compound, in test [3], the Potency is 38.1 µM (active). The Potency result in test [5] and in test [6] was “inactive” each time.
As to `CC(Cc1ccc2c(c1)OCO2)NO` (stereo unspecified), the outcome in test [1] and in test [2] was inactive. Also, the Potency in test [3] was 61.1 µM (active); in test [5], 38.6 µM (active). In addition, the Potency entry in test [6] and in test [9] was “inactive” throughout.
As for `O=c1[nH]c2cc(Cl)ccc2n1C1CCNCC1`, the result in [1] and in test [2] was inactive. Besides, the Potency in [3] was 19.5 µM (active). Also, the Potency result in test [5], in [6] and in [9] was “inactive” throughout.
`CCS(=O)(=O)C(C)(C)S(=O)(=O)CC`: the outcome in [1] and in test [2] was inactive. The Potency result in [3], in test [5], in [6] and in test [9] was “inactive” in each case.
As to `ClC1=C(Cl)C2(Cl)C(CBr)CC1(Cl)C2(Cl)Cl` (stereo unspecified), the result in [1] and in [2] was inactive. In addition, the Potency entry in [3], in test [5], in [6] and in test [9] was “inactive” each time.
`CCOC(=O)C(c1c(O)c2ccccc2oc1=O)c1c(O)c2ccccc2oc1=O`: the outcome in test [1] and in [2] was inactive. For the same compound, the Potency entry in test [3], in test [6] and in test [9] was “inactive” throughout. In addition, in [5], the Potency is 3.09 µM (active).
Regarding `CCN(CC)CCOC(=O)C(C)(c1ccccc1)c1ccccc1`, the result in test [1] and in test [2] was inactive. In addition, the Potency is 1.38 µM (active) in [3] and 3.89 µM (active) in test [5]. In test [6], the Potency result is “inactive”.
Regarding `NCc1cccnc1`, the result in [1] and in test [2] was inactive. Moreover, the Potency entry in test [3], in [5], in [6] and in test [9] was “inactive” each time.
Take `CC(C)[N+](C)(CCC(C(N)=O)(c1ccccc1)c1ccccc1)C(C)C`: the outcome in test [1] and in test [2] was inactive. Besides, in test [3], the Potency is 1.95 µM (active). Also, the Potency entry in test [7], in test [6] and in [9] was “inactive” throughout. Further, in test [8], the activity change, negative = inhibition was -0.507%.
In the case of `CCNc1nc(Cl)nc(NCC)n1`, the result in test [1] and in test [2] was inactive. Besides, the Potency result in [3], in test [5], in [6] and in test [9] was “inactive” each time.
In the case of `C[N+](C)(C)CCOC(=O)C(O)(c1ccccc1)c1ccccc1`, the outcome in test [1] and in test [2] was inactive. Further, in test [3], the Potency was 15.5 µM (active). Also, the Potency result in [5], in test [6] and in test [9] was “inactive” in each case.
On to `C1CN2CCC1CC2`, for which the result in test [1] and in [2] was inactive. In addition, the Potency entry in test [3], in [5], in test [6] and in test [9] was “inactive” each time.
With `C[C@]12CC[C@H]3[C@@H](CC=C4C[C@@H](O)CC[C@@]43C)[C@@H]1CC[C@@H]2O`, the result in [1] and in [2] was inactive. In addition, the Potency entry in [3], in test [5], in test [6] and in [9] was “inactive” each time.
For `CCCOC(=O)Cc1ccc(OCC(=O)N(CC)CC)c(OC)c1`, the result in [1] and in test [2] was inactive. Also, the Potency result in test [3], in test [5], in [6] and in test [9] was “inactive” throughout.
`CC[C@H]1C[C@H]2[C@@H]3CCC4=CC(=O)CC[C@@H]4[C@H]3CC[C@]2(C)[C@H]1O`: the result in [1] and in test [2] was inactive. The Potency entry in [3], in [7] and in test [8] was “inactive” in each case.
`Oc1c(Br)cc(Br)cc1Br`: the outcome in test [1] and in [2] was inactive. The Potency result in test [3], in test [5], in test [6] and in [9] was “inactive” in each case.
Take `Cc1nc2ccccc2c(=O)n1-c1ccccc1Cl`: the result in [1] and in test [2] was inactive. Further, in test [5], the Potency was 27.7 µM (active).
Turning to `CN(C)CCc1c[nH]c2cccc(O)c12`, the result in test [1] and in test [2] was inactive. Moreover, the Potency in test [3] is 12.5 µM (active). Besides, the Potency entry in test [5] and in test [10] was “inactive” throughout.
As to `OC(O)C(Cl)(Cl)Cl`, the result in test [1] and in test [2] was inactive. Besides, the Potency result in test [3], in test [5], in test [6] and in test [9] was “inactive” each time.
In the case of `COCC(=O)N(c1c(C)cccc1C)C(C)C(=O)OC` (stereo unspecified), the result in [1] and in [2] was inactive. The Potency entry in test [3], in [5], in test [6] and in test [9] was “inactive” in each case.
